Test results as given in PubChem BioAssay (Tox21).
Results filed as inconclusive are left out. Values without a mark were called inactive. Active and inactive are the calls of the source. Calls follow the shape of the dose curve; as a rule, active = well fitted cell-killing curve with a large enough effect in the repeat runs; inconclusive = weak or mixed curves, or effect the other way; inactive = flat fitted curve, though single readings scatter.

Test: cAMP Responsive Elements (CRE) small molecule agonists, cell-based qHTS assay: qHTS cell viability counter screen (AID 2060914);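 also: viability read after 3 h of compound exposure; nearly all actives have a fitted effect of over 50% in size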
Conditions: CRE-bla HEK293T viability, CellTiter-Glo luminescence, 5 h; series mostly up to 92.4 µM; activity change, negative = cytotoxicity: at the top concentration
Excerpt: National Center for Advancing Translational Sciences [NCATS]
Division of Preclinical Innovation [DPI]
U.S. Environmental Protection Agency [EPA]
National Institutes of Environmental Health Sciences [NIEHS]
National Toxicology Program [NTP]
U.S. Food and Drug Administration [FDA]
CREB (cyclic-AMP Responsive Element Binding Protein) is a cellular transcription factor. It binds to certain DNA sequences called cAMP Responsive Elements (CRE) and regulates the transcription of the genes. […] This cell line can be used to find agonists/antagonists of the cyclic AMP signaling pathway. The activation of the report gene under culture conditions can be detected by fluorescence intensity. This cell line has been used to screen the Tox21 10K compound library to identify agonists that induce oxidative stress. The cytotoxicity of the Tox21 compound library against the CRE-bla cell line was tested in parallel by measuring the cell viability using CellTiter-Glo assay (Promega, Madison, WI) in the same wells.
Tox21 Assay Protocol Summary:
CRE-bla Hek 293T cells were suspended in assay medium (DMEM containing 10% dialyzed FBS, 0.1 mM NEAA, 1 mM sodium pyruvate and 25 mM HEPES) and dispensed at 2,000 cells/5 uL /well into 1536-well black wall/clear bottom plates using a Multidrop Combi (ThermoFisher Scientific, Waltham, MA) dispenser. After the assay plates were incubated at 37 C/5% CO2 for 18 hrs, 23 nL of compounds dissolved in DMSO, positive controls or DMSO only was transferred to the assay plate by a pintool workstation (Kalypsys, San Diego, CA). After the plates were incubated at 37 C/5% CO2 for 3 hrs, 1 uL of LiveBLAzer B/G FRET substrate (Invitrogen, Carlsbad, CA) was added to each well using Bioraptr Flying Reagent Dispenser (FRD, Aurora Discovery, San Diego, CA). The plates were incubated at room temperature for 2 h, then fluorescence intensities were measured using an Envision plate reader (PerkinElmer, Shelton, CT) at Excitation 405nm, Emission 460nm and 530nm. The % activity was determined from the ratio of 460nm/530nm. For cell viability readout that measures cytotoxicity, 4 uL /well of CellTiter-Glo reagent was added into the assay plates using Bioraptr FRD. After 30 min incubation at room temperature, the luminescence intensity in the assay plates was measured using a ViewLux (PerkinElmer, Shelton, CT) plate reader.
% is scaled to controls: 0 for no effect and ±100 for the full control effect; potency is read from the fitted curve at half-maximal effect.

Row | SMILES | activity change, negative = cytotoxicity | Potency
1 | ON=C1CCCC1 | 13.4% | –
2 | NC1[C@H]2CN(c3nc4c(cc3F)c(=O)c(C(=O)O)cn4-c3ccc(F)cc3F)C[C@@H]12 (stereo not given in full) | -6.57% [at 42.5 µM] | –
3 | Clc1ccc(C(Cn2ccnc2)OCc2c(Cl)cccc2Cl)c(Cl)c1 (stereo not given) | -1.93% [at 42.5 µM] | –
4 | Cc1nn(C)c(Oc2ccccc2)c1/C=N/OCc1ccc(C(=O)OC(C)(C)C)cc1 | -15.9% | –
5 | CCCCCCN | -10.2% | –
6 | C=CCOc1nc(OCC=C)nc(OCC=C)n1 | -15.6% | –
7 | COC(=O)C(C)O (stereo not given) | 1.93% | –
8 | CC[C@H]1OC(=O)[C@H](C)[C@@H](O[C@H]2C[C@@](C)(OC)[C@@H](O)[C@H](C)O2)[C@H](C)[C@@H](O[C@@H]2O[C@H](C)C[C@H](N(C)C)[C@H]2O)[C@](C)(O)C[C@@H](C)CN(C)[C@H](C)[C@@H](O)[C@]1(C)O | -8.8% [at 42.5 µM] | –
9 | CCOc1ccc(NC(=O)CC(C)=O)cc1 | 12.1% | –
10 | CC(=O)N(CC(O)CO)c1c(I)c(C(=O)NCCO)c(I)c(C(=O)NCC(O)CO)c1I (stereo not given) | -7.59% [at 42.5 µM] | –
11 | CNCCC(Oc1ccc(C(F)(F)F)cc1)c1ccccc1 (stereo not given) | -5.52% [at 42.5 µM] | –
12 | CC(C)=CCC/C(C)=C\C#N | -3.87% | –
13 | CCOCCOCCOCC | -11.4% | –
14 | CCc1cccc2c3c([nH]c12)C(CC)(CC(=O)O)OCC3 (stereo not given) | – | inactive
15 | CCC(=O)OC/C=C(\C)CCC=C(C)C | 0.26% | –
16 | CCCCCCCCCCCCCCCCCCOCCO | -6.34% [at 18.9 µM] | –
17 | O=C1NCC2(CCN(CCc3ccccc3)CC2)O1 | 2.74% [at 42.5 µM] | –
18 | CC(=O)[C@@]1(O)CC[C@H]2[C@@H]3CCC4=CC(=O)CC[C@]4(C)[C@H]3CC[C@@]21C | – | inactive
19 | CCc1ccc(O)c(C(C)(C)C)c1 | -22.4% | –
20 | CCCCCCCCCCCCN(CCO)CCO | – | 60.9 µM (active)

Row | SMILES | activity change, negative = cytotoxicity | Potency
21 | COC(=O)c1cc(Cl)ccc1[N+](=O)[O-] | 0.687% | –
22 | CNC[C@H](O)c1ccc(O)c(O)c1 | – | inactive
23 | O | – | inactive
24 | CCOC(=O)NNc1ccc(N(CC)CC(C)O)nn1 (stereo not given) | 1.1% [at 42.5 µM] | –
25 | CCCCCCCCOc1ccc(C(=O)O)cc1 | 1.89% | –
26 | CCOC(=O)C(C)O (stereo not given) | -11.7% | –
27 | CCCCN1C[C@H](O)[C@@H](O)[C@H](O)[C@H]1CO | -13.4% [at 42.5 µM] | –
28 | CCCCCCCCCCCCCCCC(=O)OC/C=C(C)/C=C/C=C(C)/C=C/C1=C(C)CCCC1(C)C | -0.112% | –
29 | COc1ccc(-c2cc(=O)c3c(O)cc(O[C@@H]4O[C@H](CO[C@@H]5O[C@@H](C)[C@H](O)[C@@H](O)[C@H]5O)[C@@H](O)[C@H](O)[C@H]4O)cc3o2)cc1O | -3.79% [at 42.5 µM] | –
30 | N[C@@H](Cc1cc(I)c(O)c(I)c1)C(=O)O | -5.48% [at 42.5 µM] | –
31 | Oc1ccc(-c2ccc(O)cc2)cc1 | 18% | –
32 | CO[Si](CCCn1c(=O)n(CCC[Si](OC)(OC)OC)c(=O)n(CCC[Si](OC)(OC)OC)c1=O)(OC)OC | 12.6% [at 42.5 µM] | –
33 | CCCCCCCCCCCCCCC(=O)O | -4.44% | –
34 | Cc1ccc(O)c(C(C)(C)C)c1 | – | inactive
35 | C[C@H]1O[C@@H](n2cc(F)c(=O)[nH]c2=O)[C@H](O)[C@@H]1O | -0.401% [at 42.5 µM] | –
36 | CC(C)(C)c1cc(CCC(=O)OCC(COC(=O)CCc2cc(C(C)(C)C)c(O)c(C(C)(C)C)c2)(COC(=O)CCc2cc(C(C)(C)C)c(O)c(C(C)(C)C)c2)COC(=O)CCc2cc(C(C)(C)C)c(O)c(C(C)(C)C)c2)cc(C(C)(C)C)c1O | -0.902% [at 42.5 µM] | –
37 | CCc1cccc(C)c1N(C(=O)CS(=O)(=O)O)C(C)COC (stereo not given) | 2.06% | –
38 | CC(C)c1nnc2ccc(-c3ocnc3-c3cc(F)ccc3F)cn12 | -9.54% | –
39 | Cc1c[nH]c2ccccc12 | 15.2% [at 42.5 µM] | –
40 | O=C(c1ccc(O)cc1O)c1ccc(O)cc1O | – | inactive
